# ELG1 repair inh = blocks ELG1-dependent DNA repair in HEK293T cells | HEK293T ELG1-luciferase reporter, luminescence, 16 h; DNA damage induced by 5-fluorouridine | Potency, µM (doses to about 46.1 µM), for inactives: at the top dose activity change, negative = inhibition, hits mostly inhibitors | actives 2.3% (n = 330,000) | AID 504467; also: nearly all actives have a fitted effect of over 55% in size
#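 Step one: seed 2,000 cells per well. Step two: pin-transfer compound or DMSO alongside 5-fluorouridine. Step three: incubate 16 hr, 37 °C, 5% CO2. Step four: add ONE-Glo, wait 30 min, read luminescence.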
# DT40 TDP1 no CPT = qHTS for Inhibitors of human tyrosyl-DNA phosphodiesterase 1 (TDP1): qHTS in cells in absence of CPT; AID 686978, 2013; Potency, µM (doses to about 46.2 µM), for inactives: at the top dose activity change, negative = growth inhibition, usual class: inhibitors; actives 15% (n = 420,000); DT40 Tdp1-/- hTDP1 cells, no CPT, ATP luminescence, 48 h; also: nearly all actives have a fitted effect of over 55% in size
#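 Cells were dispensed at 400 per well, compounds added by pin tool, plates incubated ≥48 hr at 37 °C, then CellTiter-Glo added for 30 min at room temperature before luminescence reading. Line: DT40 Tdp1-/- complemented with hTDP1; camptothecin omitted.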
# DT40 TDP1 CPT = growth inhibition of DT40 Tdp1-/-;hTDP1 cells with camptothecin (screen for TDP1 inhibitors). chicken DT40 Tdp1-/-;hTDP1 cells + 20 nM CPT, ATP luminescence, 48 h. Potency, µM (highest dose often 46.2 µM), inactives show top-dose activity change, negative = growth inhibition, most hits filed as inhibitors. actives 12% (n = 420,000); also: nearly all actives have a fitted effect of over 55% in size
#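 Chicken DT40 Tdp1-/- cells complemented with human TDP1, 400 cells/well, exposed to compounds plus 20 nM camptothecin for at least 48 h at 37 C; viability read as ATP content by CellTiter-Glo luminescence.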
# RORg inh = inhibitors of mouse ROR gamma transcriptional activity | Drosophila S2 Gal4-RORgamma UAS-luciferase reporter, 20 h | Potency, µM (doses to about 53.6 µM), inactives show at the highest dose activity change, negative = inhibition, usual class: inhibitors | actives 5.4% (n = 310,000) | AID 2551; also: nearly all actives have a fitted effect of over 60% in size
# Target sequence (P51450 whole entry, looked up, the tested form may be a part): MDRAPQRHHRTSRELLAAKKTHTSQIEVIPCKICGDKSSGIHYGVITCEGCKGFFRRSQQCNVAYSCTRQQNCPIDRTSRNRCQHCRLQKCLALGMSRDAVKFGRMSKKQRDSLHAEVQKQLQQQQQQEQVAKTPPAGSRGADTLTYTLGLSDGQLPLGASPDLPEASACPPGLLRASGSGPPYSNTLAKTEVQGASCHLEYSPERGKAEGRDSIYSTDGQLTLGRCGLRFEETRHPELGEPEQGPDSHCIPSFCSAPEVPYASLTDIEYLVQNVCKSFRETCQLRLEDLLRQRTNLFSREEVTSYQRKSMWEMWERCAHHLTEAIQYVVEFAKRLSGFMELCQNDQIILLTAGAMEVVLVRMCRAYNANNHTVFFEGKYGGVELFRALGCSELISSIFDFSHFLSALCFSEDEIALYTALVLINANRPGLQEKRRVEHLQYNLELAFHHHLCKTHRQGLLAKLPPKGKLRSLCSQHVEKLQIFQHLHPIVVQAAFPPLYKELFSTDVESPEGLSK
#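 ROR gamma transcriptional activity was tracked as Gal4-UAS luciferase output in stably transfected Drosophila Schneider cells, with compound added 1 hr before 700 uM copper sulfate induction and a 20 hr ambient-temperature incubation.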
# ALOX12 inh = blocks human arachidonate 12S-lipoxygenase | actives 1.1% (n = 580,000) | P18054 | Potency, µM (series often up to 108 µM), inactives show at the highest dose activity change, negative = inhibition, actives largely listed as inhibitors | purified 12hLO, xylenol orange hydroperoxide absorbance
#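 Hydroperoxide product was detected by ferrous iron/xylenol orange as the 573 to 405 nm absorbance ratio. Arachidonic acid at 40 uM (final) was turned over for 30 min at room temperature by 150 nM human 12hLO, pH 7.0 Hepes buffer, after 15 min compound preincubation.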
# VP16 counter = Gal4-VP16 reporter inhibition counter-screen; Drosophila S2 Gal4-VP16 UAS-luciferase, luminescence, 20 h; actives 3.5% (n = 310,000); Potency, µM (titrated, usually from 53.6 µM), inactives show at the highest dose activity, negative = inhibition, usual class: inhibitors;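 also: Gal4-VP16 expression switched on by copper sulfate through the metallothionein promoter; nearly all actives have a fitted effect of over 50% in size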
# Starred values were filed as active, the others as inactive; u = inconclusive; x = no result shown; [ ] = another dose, or the depositor's remark. Hits are enriched below; roughly 15% of the tested compounds scored in any of these assays. Calls follow the shape of the dose curve; as a rule, active = well fitted curve in the direction sought with a large enough effect; inconclusive = small, poorly fitted or top-dose-only effect, or another doubt; inactive = no such curve, though single readings can be large; an effect the other way counts as inactive or inconclusive. % is scaled to controls: 0 for no effect and ±100 for the full control effect; potency is read from the fitted curve at half-maximal effect.
SMILES,ELG1 repair inh,DT40 TDP1 no CPT,DT40 TDP1 CPT,RORg inh,ALOX12 inh,VP16 counter
C=C(C)C(=O)OCC(O)CO (configuration not stated),x,x,x,x,-10.0%[22.9 µM],x
Cn1cc(C(=O)N2CCN(CC(=O)N3CCCC3)CC2)c2ccccc21,x,x,x,x,-44.1%,x
Oc1ccc(C[C@@H]2CNCCN2CC2(c3ccccc3)CC2)cc1,-2.1%,u,u,x,-11.6%,x
CCN(CC)c1ncn(Cc2c(Cl)cccc2Cl)c2ncnc1-2,8.9%,14.6µM*,u,0.9%,-12.1%,8.4%
CCN1C(=O)CCN(Cc2cccc(OC(F)(F)F)c2)CC12CCOCC2,x,x,x,x,4.7%,x
Cc1ccc(CNC(=O)Cc2c[nH]c3ccccc23)cc1,x,x,x,x,-3.6%,x
N#Cc1cccc(OCCCN2CCC(C(O)(c3ccccc3)c3ccccc3)CC2)c1,x,16.4µM*,u,x,u,x
CCc1ccc(CNC(=O)c2ccc3nc(SCc4ccc(F)cc4)n(C)c3c2)cc1,x,20.6µM*,14.6µM*,x,-19.0%,x
CCOC(=O)C1CCN(S(=O)(=O)c2cc(-c3onc(C)c3C)ccc2C)CC1,x,u,u,x,-9.4%,x
COCCN1CC(CO)C2(CCN(C(=O)Cc3c(C)noc3C)CC2)C1 (configuration not stated),x,x,x,x,58.4%,x
CCC(=O)N1CCN(c2ccc(NC(=O)c3cc4ccccc4o3)cc2Cl)CC1,5.8µM*,13µM*,9.2µM*,40.7%,-0.2%,-3.5%[0.365 µM]
COC(=O)CNC(=O)C(C)(C)c1cccc(C(F)(F)F)c1,x,x,x,x,-13.6%,x
COc1cc(OC)cc(-c2cc3nc(C)c(CCC(=O)O)c(C)n3n2)c1,u,u,-28.6%,0.708µM*,u,2.82µM*
CCn1c2c(c(=N)c3c1CCC3)CCC2,0.1%,-5.6%,-7.1%,64.9%,-0.7%,-29.2%
CCOc1ccccc1CNC(=O)c1cnc2sc(N3CCCC3)nn2c1=O,x,16.4µM*,14.6µM*,x,-8.7%,x
CCC(C)N(C(=O)CSc1nc(C)c(C)c(C)c1C#N)C1CCS(=O)(=O)C1 (configuration not stated),4.8%,20.6µM*,-6.2%,x,396.5%,x
Cc1cc(NC(=S)NC(=O)CC(C)C)ccc1Br,u,-21.3%,-27.5%,2.82µM*,-11.4%,u
O=C1CCC[C@@H]2C[C@@]3(C[C@@H]4CCN1[C@H]24)Nc1cc(Cl)c(Cl)cc1NC3=NCc1ccccc1,x,20µM*,18.4µM*,x,-17.2%,x
Cc1ncccc1C(=O)N1CCCC(c2nc(-c3cccnc3)no2)CCNC(=O)CC1 (configuration not stated),x,x,x,x,24.0%,x
O=c1[nH]c2ccc(NCc3ccc(-c4ccc(Br)cc4)o3)cc2[nH]1,x,-19.9%,-10.6%,x,10µM*,x
CC(C)COc1cccc(C(=O)Nc2ccc(CN3CCOCC3)cc2)c1,u,u,23.1µM*,-2.7%,70.0%,0.7%
CC/C(=N/NC(=O)C1CC1(c1ccc(C)cc1)c1ccc(C)cc1)c1ccccc1 (configuration not stated),x,x,x,x,19.4%,x
CCc1cc2ccc(OC)cc2nc1SCC(=O)NNC(=O)c1ccco1,-13.6%,-26.5%,18.0%,17.8µM*,u,-1.0%
COc1ccc(C(=O)c2c(NC(C)=O)sc3c2CCN(C(=O)OC(C)(C)C)C3)cc1,u,u,-3.5%,14.9%,u,-9.8%
CC(=O)Nc1ccccc1-c1ccccc1[N+](=O)[O-],x,-9.6%,7.2%,x,-7.3%,x
SMILES,ELG1 repair inh,DT40 TDP1 no CPT,DT40 TDP1 CPT,RORg inh,ALOX12 inh,VP16 counter
COc1ccc(-c2nc(CCNC(=O)Cc3ccc(F)cc3)cs2)cc1,x,18.4µM*,14.6µM*,x,-1.0%,x
COC(=O)CNC(=O)C1CCN(c2ncnc3sc4c(c23)CCCC4)CC1,x,x,x,x,9.0%,x
O=C(c1ccc2c(c1)OCO2)C1CCCN(Cc2ccc3cccc(F)c3n2)C1 (configuration not stated),-9.4%,20.6µM*,u,-28.5%,0.1%,-3.9%
Cn1c(=O)c2nc(SCc3cccc(F)c3)n(C)c2n(C)c1=O,x,x,x,x,-2.1%,x
Clc1ccc(-c2csc(N/N=C/c3cccnc3)n2)c(Cl)c1,-26.5%,u,u,-8.7%[10 µM],-24.2%,-2.4%
CCC(C)n1c(SCc2ccc([N+](=O)[O-])cc2)nc2ccsc2c1=O (configuration not stated),u,20.6µM*,23.1µM*,-16.9%,6.0%,1.0%
Clc1ccc(-c2noc(CCc3nc4ccccc4[nH]3)n2)cc1,x,x,x,x,15.1%,x
CC(C)Cn1nc(C(=O)Nc2cccc(S(=O)(=O)N3CCCC3)c2)c2ccccc2c1=O,20.6µM*,u,u,x,-6.0%,x
CC(=O)Nc1ccc(NC(=O)Cn2ccc3cc(Cl)ccc32)cc1,x,x,x,x,-22.1%,x
COc1cccc(N2CCN(c3ccc4nnc(CCC(=O)Nc5ccc(F)cc5)n4n3)CC2)c1,-1.6%,u,6.0%,16.6%,-2.3%,3.2%
COc1cccc(C(=O)Nc2cccc(OCc3cc(=O)n4c5c(sc4n3)CCCC5)c2)c1,x,-21.6%,5.0%,x,-14.2%,x
COc1cc(/C=N/NC(=O)Cc2cccs2)c([N+](=O)[O-])cc1OC,u,-23.1%,-17.0%,9.8%,13.4%,-3.7%
O=c1ccsn1Cc1ccccc1,-0.1%,0.651µM*,0.291µM*,2.24µM*,u,4.47µM*
N#Cc1ccccc1OCC(=O)N(Cc1nnc(-c2ccccc2Cl)o1)C1CC1,2.5%,16.4µM*,u,x,10.3%,x
Cc1ccc(C)c(N2CCN(C(=O)c3cccn3-c3nnc(N4CCCCC4)s3)CC2)c1,x,14.6µM*,u,x,-14.4%,x
COc1ccccc1NC(=O)c1c(NC(=O)c2ccco2)sc2c1CCC2,-27.0%,u,u,6.2%,2.7%,5.3%
CCC1NC(=O)c2cc3ccccc3cc2-n2c1nc1cc(C)cc(C)c1c2=O (configuration not stated),x,4.11µM*,18.4µM*,x,5.6%,x
COc1ccc(Cc2nnc(SCC(=O)NCc3ccco3)o2)cc1,-1.7%,-3.9%,6.4%,6.0%,-5.2%,u
Cn1c(/C=N/c2nc3ccccc3[nH]2)nc2ccccc21,12.2%,u,u,17.8µM*,13.8%,u
O=c1oc2ccc(Cl)cc2nc1/C=C(\O)c1ccco1,u,18.4µM*,u,-22.3%,227.9%,2.6%
Cc1noc(C)c1COc1ccc(C(=O)OCC(=O)Nc2ccc3c(c2)OCO3)cc1,7.0%,-26.2%,-6.3%,25.5%,0.0%,-4.1%
O=C(c1cc(-c2ccncc2)nc2ccccc12)N1CCCC(C(F)(F)F)C1 (configuration not stated),x,18.4µM*,u,x,-6.7%,x
